Among the data in PubChem BioAssay (NCATS) are activation values, retold here.

Several values for one entry are separate records, joined by “and”; a condition that tells them apart may be missing. Identical values can stand only once. Results filed as inconclusive are left out. Values without a mark were called inactive. Calls follow the shape of the dose curve; as a rule, active = well fitted curve in the direction sought with a large enough effect in the signal ratio, with a control signal flat; inconclusive = small, poorly fitted or top-dose-only effect, or a change in a side signal; inactive = no such curve, though single readings can be large or run the other way; the % refers to the signal ratio.

The target in this assay is Glucocorticoid receptor (Homo sapiens) (UniProt P04150). In words: qHTS assay for small molecule agonists of glucocorticoid receptor signaling (AID 588532). As to conditions: HeLa MMTV-bla, beta-lactamase ratio, agonist, 18 h; hits give high values; percent of dexamethasone control, DMSO zero. The text has this: NIH Chemical Genomics Center [NCGC] U.S. Environmental Protection Agency [EPA] National Institutes of Environmental Health Sciences [NIEHS] National Toxicology Program [NTP] NCGC Assay Overview The Glucocorticoid receptor (GR), a nuclear receptor subfamily member and its natural ligands includes […] etc. The GR is a validated drug target for inflammation. GR ligands such as dexamethasone are clinically available as anti-inflammatory drugs. Glucocorticoids implicate role in carbohydrate, protein and lipid metabolisms and programmed cell death. They are also a component of many chemotherapy regimens for the treatment of leukemias, lymphomas, and myelomas because of their role in the induction of apoptosis.
Sequence of Glucocorticoid receptor (Homo sapiens) (P04150 whole entry, looked up): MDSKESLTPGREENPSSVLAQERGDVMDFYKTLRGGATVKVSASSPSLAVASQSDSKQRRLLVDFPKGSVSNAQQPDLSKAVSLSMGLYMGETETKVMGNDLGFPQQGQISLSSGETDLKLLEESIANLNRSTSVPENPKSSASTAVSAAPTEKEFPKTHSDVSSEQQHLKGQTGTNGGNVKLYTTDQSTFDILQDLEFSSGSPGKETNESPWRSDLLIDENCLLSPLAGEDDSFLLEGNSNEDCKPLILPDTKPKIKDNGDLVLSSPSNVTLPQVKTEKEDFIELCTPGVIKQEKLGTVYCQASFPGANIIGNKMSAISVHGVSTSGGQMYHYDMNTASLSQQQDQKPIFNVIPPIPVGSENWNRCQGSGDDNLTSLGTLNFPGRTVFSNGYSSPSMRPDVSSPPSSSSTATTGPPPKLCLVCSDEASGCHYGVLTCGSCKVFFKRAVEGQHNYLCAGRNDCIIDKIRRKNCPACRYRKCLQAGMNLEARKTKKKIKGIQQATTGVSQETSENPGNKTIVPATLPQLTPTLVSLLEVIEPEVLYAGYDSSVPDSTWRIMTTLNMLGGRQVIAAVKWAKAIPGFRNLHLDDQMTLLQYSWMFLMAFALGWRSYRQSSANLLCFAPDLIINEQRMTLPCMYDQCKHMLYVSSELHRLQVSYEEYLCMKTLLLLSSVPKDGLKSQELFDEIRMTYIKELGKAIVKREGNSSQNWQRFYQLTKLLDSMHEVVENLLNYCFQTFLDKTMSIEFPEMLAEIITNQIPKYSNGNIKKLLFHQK
NCGC Assay Protocol Summary Using a beta-lactamase reporter-gene under control of glucocorticoid response element (GRE), a cell-based assay [CellSensor MMTV-bla HeLa cell line assay developed by Invitrogen] was used to measure GR ligands signaling. CellSensor MMTV-bla HeLa cells were used with assay medium containing 1% charcoal/dextran treated FBS, 0.1 mM NEAA, 1 mM sodium pyruvate and 25mM HEPES. The assay was performed in clear bottom black Greiner 1536-well plates. Dexamethasone and Mifepristine were used in the screen as agonist and antagonist positive controls respectively. Library compounds were measured for their ability to stimulate the reporter gene activity. Compounds were screened in a titration series in 1536-well format. The fluorescence intensity (405 nm excitation, 460/530 nm emission) was measured using an EnVision plate reader. Data was normalized relative to Dexamethasone control (0.1 uM, 100%), and DMSO only wells (basal, 0%). Concentration-response titration points for each compound were fitted to the Hill equation yielding concentrations of half-maximal stimulation (EC50) and maximal response (efficacy) values. qHTS protocol for GR beta-lactamase assay in agonist mode [Step] [Parameter] [Value] [Description] 1. Reagent; 6 uL; 1500 cells/well 2. Incubation; 37 C for 3-5 hrs 3. Compounds; 23 nL; 0.59 nM to 92 uM 4. Controls (Dexamethasone); 23 nL, - One column with dose response, start 4.6uM, 1:3 dilutions in duplicates - Final concentrations of 0.1 uM and 2 nM in two columns 5. Incubation; 37 C for 18 hrs 6. Detection reagent; 1 uL of CCF4-dye 7. Incubation; RT for 2 hrs 8. Detection; Fluorescence; Envision plate reader
A general note: qHTS replaces the single test concentration by a dilution series.
`C[C@H](CCC(=O)O)[C@H]1CC[C@H]2[C@@H]3[C@H](O)C[C@@H]4C[C@H](O)CC[C@]4(C)[C@H]3C[C@H](O)[C@]12C`: the activation is 0.114%.

For `Cc1ccc(S(=O)(=O)O)cc1C`, the activation is 2.36%.

On to `CC(C)CCCCCCc1ccc(O)cc1`, for which the activation is -1.88%.

On to `C=CC(C)(O)CC/C=C(\C)CCC=C(C)C` (configuration not stated), for which the activation is 1.37%.

`Oc1cccc(O)c1O`: the activation is 11%.

On to `Cc1ccc(S(=O)(=O)NCl)cc1`, for which the activation was 0.935%.

Consider `OC[C@H]1O[C@@H]2O[C@H]3[C@H](O)[C@@H](O)[C@@H](O[C@H]4[C@H](O)[C@@H](O)[C@@H](O[C@H]5[C@H](O)[C@@H](O)[C@@H](O[C@H]6[C@H](O)[C@@H](O)[C@@H](O[C@H]7[C@H](O)[C@@H](O)[C@@H](O[C@H]1[C@H](O)[C@H]2O)O[C@@H]7CO)O[C@@H]6CO)O[C@@H]5CO)O[C@@H]4CO)O[C@@H]3CO`, for which the activation was 3.77% and 9.85%.

As to `Nc1ccc(N=Nc2ccccc2)c(N)n1`, the activation is -10.4% and 1.07%.

With `OCl`, the activation is -3.26%.

For `CCOC(C)OCC`, the activation was -4.92%.

Take `CCCCC`: the activation is 1.13%.

Turning to `OCc1ccccc1`, the activation is -0.651%.

For `NCCO/C=C/[C@H](N)C(=O)O`, the activation was -5.2%.

With `O=P(O)(O)O`, the activation was -2.92%.

On to `O=c1n(CC2CO2)c(=O)n(CC2CO2)c(=O)n1CC1CO1` (configuration not stated), for which the activation was -4.93%.

As for `Nc1nccs1`, the activation was 10.5%.

Turning to `C=C(C)C1CC=C(C)CC1` (configuration not stated), the activation was -1.86% and -2.03%.

As for `CCCCCCCCCCCCCCCCCC(=O)OC[C@@H](O)[C@H]1OC[C@H](O)[C@H]1O`, the activation is 3.63%.

With `OCCOCCOCCO`, the activation is -3.1% and -7.85%.

Regarding `CO[C@@H]1[C@H](OC(=O)/C=C/C=C/C=C/C=C/C(=O)O)CC[C@]2(CO2)[C@H]1[C@@]1(C)O[C@@H]1CC=C(C)C`, the activation was -1.18%.

For the molecule `OB(O)O`, the activation is -3.94% and -21.4%.

`[O-][N+](=Nc1ccccc1)c1ccccc1`: the activation is 3.15%.

For the molecule `CC1=CCC2CC1C2(C)C` (configuration not stated), the activation is 3.24%.

As to `C[C@H](CCC(=O)O)[C@H]1CC[C@H]2[C@@H]3CC[C@@H]4C[C@H](O)CC[C@]4(C)[C@H]3C[C@H](O)[C@]12C`, the activation was -6.09%.

With `CC1=CC(=O)NS(=O)(=O)O1`, the activation was -3.71%.

`CO/N=C(/C(=O)N[C@@H]1C(=O)N2C(C(=O)O)=C(COC(N)=O)CS[C@H]12)c1ccco1`: the activation is 5.73%.

As to `C[C@H]1O[C@@H](O[C@H]2[C@@H](O)C[C@H](O[C@H]3[C@@H](O)C[C@H](O[C@H]4CC[C@@]5(C)[C@H](CC[C@@H]6[C@@H]5C[C@@H](O)[C@]5(C)[C@@H](C7=CC(=O)OC7)CC[C@]65O)C4)O[C@@H]3C)O[C@@H]2C)C[C@H](O)[C@@H]1O`, the activation was -7.98%.

On to `CC(C)(C)CC(C)(C)c1ccc(OCCO)cc1`, for which the activation was 12%.

Take `ClC(Cl)Cl`: the activation is -4.49%.

Regarding `CC(C)CCC[C@@H](C)[C@H]1CC[C@H]2[C@@H]3CC=C4C[C@@H](O)CC[C@]4(C)[C@H]3CC[C@]12C`, the activation is 13.5%.

For the molecule `N[C@@H](Cc1cc(I)c(Oc2ccc(O)c(I)c2)c(I)c1)C(=O)O`, the activation is -18.8%.

Consider `OCC(O)CO`, for which the activation is 2.41% and -1.45%.
